According to ChEMBL document CHEMBL1961873, “Compounds: GSK PKIS; Assays: Nanosyn kinase panel” (2012):

Tests used:
[1] = biological target: Mitogen-activated protein kinase 3 (Homo sapiens) (UniProt P27361); settings: at 1 µM;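 note: values are mean percent inhibition of MAPK3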
[2] = biological target: SRSF protein kinase 3 (Homo sapiens) (UniProt Q9UPE1); settings: at 0.1 µM
[3] = biological target: SRSF protein kinase 3 (Homo sapiens) (UniProt Q9UPE1); settings: at 1 µM
[4] = biological target: Mitogen-activated protein kinase 14 (Homo sapiens) (UniProt Q16539); settings: at 0.1 µM
Sequence of Mitogen-activated protein kinase 14 (Homo sapiens) (Q16539 whole entry): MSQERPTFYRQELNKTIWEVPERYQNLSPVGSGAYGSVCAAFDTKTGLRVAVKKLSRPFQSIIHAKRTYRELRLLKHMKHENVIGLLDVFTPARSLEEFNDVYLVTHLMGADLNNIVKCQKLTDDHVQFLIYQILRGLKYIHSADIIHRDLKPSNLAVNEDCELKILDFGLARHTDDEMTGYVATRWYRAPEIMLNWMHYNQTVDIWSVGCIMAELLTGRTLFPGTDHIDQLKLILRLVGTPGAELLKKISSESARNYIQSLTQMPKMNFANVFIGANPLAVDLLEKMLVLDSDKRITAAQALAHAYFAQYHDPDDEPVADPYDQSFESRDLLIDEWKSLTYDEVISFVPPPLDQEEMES

[5] = biological target: Mitogen-activated protein kinase 14 (Homo sapiens) (UniProt Q16539); settings: at 1 µM
[6] = biological target: Mitogen-activated protein kinase 11 (Homo sapiens) (UniProt Q15759); settings: at 0.1 µM
Sequence of Mitogen-activated protein kinase 11 (Homo sapiens) (Q15759 whole entry): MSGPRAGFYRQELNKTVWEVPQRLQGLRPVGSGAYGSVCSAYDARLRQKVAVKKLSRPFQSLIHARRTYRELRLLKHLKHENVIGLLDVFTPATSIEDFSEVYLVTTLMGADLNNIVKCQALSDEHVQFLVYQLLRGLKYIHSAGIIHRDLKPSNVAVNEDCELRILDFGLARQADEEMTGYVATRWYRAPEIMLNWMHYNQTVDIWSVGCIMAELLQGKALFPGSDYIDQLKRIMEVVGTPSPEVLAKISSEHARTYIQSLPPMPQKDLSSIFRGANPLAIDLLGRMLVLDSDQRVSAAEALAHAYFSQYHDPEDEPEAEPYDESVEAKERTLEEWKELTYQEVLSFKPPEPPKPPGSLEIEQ

[7] = biological target: Mitogen-activated protein kinase 11 (Homo sapiens) (UniProt Q15759); settings: at 1 µM
[8] = biological target: T1, Mitogen-activated protein kinase 13 (Homo sapiens) (UniProt O15264); settings: at 0.1 µM
T1 sequence (whole entry): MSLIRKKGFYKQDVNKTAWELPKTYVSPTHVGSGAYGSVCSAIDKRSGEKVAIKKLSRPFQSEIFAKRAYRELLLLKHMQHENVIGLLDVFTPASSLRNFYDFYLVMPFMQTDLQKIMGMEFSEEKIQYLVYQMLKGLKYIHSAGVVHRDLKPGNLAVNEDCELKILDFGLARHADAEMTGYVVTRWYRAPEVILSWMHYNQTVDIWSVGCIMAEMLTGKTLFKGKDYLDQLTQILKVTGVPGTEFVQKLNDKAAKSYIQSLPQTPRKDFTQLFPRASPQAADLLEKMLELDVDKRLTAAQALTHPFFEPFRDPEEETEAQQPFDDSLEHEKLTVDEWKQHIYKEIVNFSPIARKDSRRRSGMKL

[9] = biological target: T1, Mitogen-activated protein kinase 13 (Homo sapiens); settings: at 1 µM
[10] = biological target: T2, Mitogen-activated protein kinase 12 (Homo sapiens) (UniProt P53778); settings: at 0.1 µM
T2 sequence (whole entry): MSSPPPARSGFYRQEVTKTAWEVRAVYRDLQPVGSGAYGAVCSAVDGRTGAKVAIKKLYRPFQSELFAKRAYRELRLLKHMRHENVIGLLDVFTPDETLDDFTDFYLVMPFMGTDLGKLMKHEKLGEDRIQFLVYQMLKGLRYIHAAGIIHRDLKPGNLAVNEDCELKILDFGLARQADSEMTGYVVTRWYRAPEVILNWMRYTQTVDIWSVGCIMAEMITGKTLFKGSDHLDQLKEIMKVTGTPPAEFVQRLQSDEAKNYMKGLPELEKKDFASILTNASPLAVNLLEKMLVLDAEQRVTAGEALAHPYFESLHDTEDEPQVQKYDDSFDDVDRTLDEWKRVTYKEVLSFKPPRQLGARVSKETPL

[11] = biological target: T2, Mitogen-activated protein kinase 12 (Homo sapiens); settings: at 1 µM
[12] = biological target: SRSF protein kinase 1 (Homo sapiens) (UniProt Q96SB4); settings: at 0.1 µM
Sequence of SRSF protein kinase 1 (Homo sapiens) (Q96SB4 whole entry, canonical isoform): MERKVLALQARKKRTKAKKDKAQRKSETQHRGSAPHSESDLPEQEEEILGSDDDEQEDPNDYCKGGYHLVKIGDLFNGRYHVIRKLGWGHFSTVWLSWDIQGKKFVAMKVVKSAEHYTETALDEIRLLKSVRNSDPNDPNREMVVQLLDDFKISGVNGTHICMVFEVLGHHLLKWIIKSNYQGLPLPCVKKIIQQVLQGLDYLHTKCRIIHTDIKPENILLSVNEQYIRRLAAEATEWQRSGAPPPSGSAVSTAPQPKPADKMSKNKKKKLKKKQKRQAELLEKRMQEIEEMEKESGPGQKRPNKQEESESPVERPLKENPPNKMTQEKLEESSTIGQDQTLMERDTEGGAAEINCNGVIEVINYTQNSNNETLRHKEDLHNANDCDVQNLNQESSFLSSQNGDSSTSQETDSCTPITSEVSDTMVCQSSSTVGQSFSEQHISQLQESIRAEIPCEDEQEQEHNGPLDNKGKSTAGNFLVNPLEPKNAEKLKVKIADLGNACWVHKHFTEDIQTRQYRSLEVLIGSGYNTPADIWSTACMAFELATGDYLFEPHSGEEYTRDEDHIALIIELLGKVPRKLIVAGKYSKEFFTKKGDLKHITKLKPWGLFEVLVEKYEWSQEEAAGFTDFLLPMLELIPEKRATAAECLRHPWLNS

[13] = biological target: SRSF protein kinase 1 (Homo sapiens) (UniProt Q96SB4); settings: at 1 µM
[14] = biological target: Phosphatidylinositol 4,5-bisphosphate 3-kinase catalytic subunit alpha isoform (Homo sapiens) (UniProt P42336); settings: at 0.1 µM
Sequence of Phosphatidylinositol 4,5-bisphosphate 3-kinase catalytic subunit alpha isoform (Homo sapiens) (P42336 whole entry, canonical isoform): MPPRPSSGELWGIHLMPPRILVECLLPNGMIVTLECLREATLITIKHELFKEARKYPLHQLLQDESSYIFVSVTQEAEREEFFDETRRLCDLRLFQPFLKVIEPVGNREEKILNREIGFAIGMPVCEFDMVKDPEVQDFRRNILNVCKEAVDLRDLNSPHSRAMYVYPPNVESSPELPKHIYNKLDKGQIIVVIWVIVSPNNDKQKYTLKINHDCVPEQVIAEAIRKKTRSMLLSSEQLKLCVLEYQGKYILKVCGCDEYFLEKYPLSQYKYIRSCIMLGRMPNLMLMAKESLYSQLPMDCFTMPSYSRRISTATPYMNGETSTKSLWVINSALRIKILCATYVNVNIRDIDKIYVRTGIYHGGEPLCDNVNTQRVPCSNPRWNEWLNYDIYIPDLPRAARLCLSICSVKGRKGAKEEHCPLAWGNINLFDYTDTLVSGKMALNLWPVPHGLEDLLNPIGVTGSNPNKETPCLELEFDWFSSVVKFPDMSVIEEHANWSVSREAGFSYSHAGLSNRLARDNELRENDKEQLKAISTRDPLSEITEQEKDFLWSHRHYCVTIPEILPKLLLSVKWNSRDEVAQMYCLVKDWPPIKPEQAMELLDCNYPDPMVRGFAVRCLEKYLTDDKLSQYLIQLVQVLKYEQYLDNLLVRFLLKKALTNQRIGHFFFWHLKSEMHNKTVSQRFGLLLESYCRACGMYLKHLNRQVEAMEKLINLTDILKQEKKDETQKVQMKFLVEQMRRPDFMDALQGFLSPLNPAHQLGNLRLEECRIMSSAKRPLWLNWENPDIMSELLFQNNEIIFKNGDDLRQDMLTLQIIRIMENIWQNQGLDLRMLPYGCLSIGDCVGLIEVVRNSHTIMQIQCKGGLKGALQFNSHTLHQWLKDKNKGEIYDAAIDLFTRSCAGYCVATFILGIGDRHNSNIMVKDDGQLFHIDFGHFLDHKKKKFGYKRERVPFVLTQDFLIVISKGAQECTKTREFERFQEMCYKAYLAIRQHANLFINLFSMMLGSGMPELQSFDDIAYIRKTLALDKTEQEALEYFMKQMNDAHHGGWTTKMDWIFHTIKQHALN

[15] = biological target: Phosphatidylinositol 4,5-bisphosphate 3-kinase catalytic subunit alpha isoform (Homo sapiens) (UniProt P42336); settings: at 1 µM
[16] = biological target: T3, Phosphatidylinositol 4,5-bisphosphate 3-kinase catalytic subunit delta isoform (Homo sapiens) (UniProt O00329); settings: at 0.1 µM
T3 sequence (whole entry): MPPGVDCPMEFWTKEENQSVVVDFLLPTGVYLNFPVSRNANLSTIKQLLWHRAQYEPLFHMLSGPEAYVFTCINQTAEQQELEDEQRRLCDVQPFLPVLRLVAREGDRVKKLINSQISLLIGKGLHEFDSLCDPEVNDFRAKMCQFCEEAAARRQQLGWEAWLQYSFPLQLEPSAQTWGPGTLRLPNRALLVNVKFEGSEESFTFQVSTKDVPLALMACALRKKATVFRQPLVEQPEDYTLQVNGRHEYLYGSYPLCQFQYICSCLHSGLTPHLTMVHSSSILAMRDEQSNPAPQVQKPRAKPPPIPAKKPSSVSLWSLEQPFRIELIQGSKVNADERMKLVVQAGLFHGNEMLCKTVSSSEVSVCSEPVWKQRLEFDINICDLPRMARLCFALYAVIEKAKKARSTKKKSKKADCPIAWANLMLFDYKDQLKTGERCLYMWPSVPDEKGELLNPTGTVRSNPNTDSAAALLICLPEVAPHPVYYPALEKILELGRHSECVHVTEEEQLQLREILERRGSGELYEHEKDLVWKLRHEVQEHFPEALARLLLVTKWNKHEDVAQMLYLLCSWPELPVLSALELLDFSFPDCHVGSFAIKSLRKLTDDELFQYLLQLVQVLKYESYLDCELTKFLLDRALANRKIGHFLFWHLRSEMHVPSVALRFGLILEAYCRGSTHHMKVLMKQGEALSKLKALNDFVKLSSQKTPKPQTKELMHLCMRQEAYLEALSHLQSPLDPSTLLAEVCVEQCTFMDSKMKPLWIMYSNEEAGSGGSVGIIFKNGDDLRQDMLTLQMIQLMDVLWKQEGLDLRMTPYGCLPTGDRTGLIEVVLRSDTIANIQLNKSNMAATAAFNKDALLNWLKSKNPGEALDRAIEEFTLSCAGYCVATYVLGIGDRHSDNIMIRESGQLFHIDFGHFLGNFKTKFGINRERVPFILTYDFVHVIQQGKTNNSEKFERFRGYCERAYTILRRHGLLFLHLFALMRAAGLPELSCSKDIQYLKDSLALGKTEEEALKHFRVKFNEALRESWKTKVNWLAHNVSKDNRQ

[17] = biological target: T3, Phosphatidylinositol 4,5-bisphosphate 3-kinase catalytic subunit delta isoform (Homo sapiens); settings: at 1 µM
[18] = biological target: Phosphatidylinositol 4-kinase beta (Homo sapiens) (UniProt Q9UBF8); settings: at 0.1 µM
Sequence of Phosphatidylinositol 4-kinase beta (Homo sapiens) (Q9UBF8 2-816 limits assumed): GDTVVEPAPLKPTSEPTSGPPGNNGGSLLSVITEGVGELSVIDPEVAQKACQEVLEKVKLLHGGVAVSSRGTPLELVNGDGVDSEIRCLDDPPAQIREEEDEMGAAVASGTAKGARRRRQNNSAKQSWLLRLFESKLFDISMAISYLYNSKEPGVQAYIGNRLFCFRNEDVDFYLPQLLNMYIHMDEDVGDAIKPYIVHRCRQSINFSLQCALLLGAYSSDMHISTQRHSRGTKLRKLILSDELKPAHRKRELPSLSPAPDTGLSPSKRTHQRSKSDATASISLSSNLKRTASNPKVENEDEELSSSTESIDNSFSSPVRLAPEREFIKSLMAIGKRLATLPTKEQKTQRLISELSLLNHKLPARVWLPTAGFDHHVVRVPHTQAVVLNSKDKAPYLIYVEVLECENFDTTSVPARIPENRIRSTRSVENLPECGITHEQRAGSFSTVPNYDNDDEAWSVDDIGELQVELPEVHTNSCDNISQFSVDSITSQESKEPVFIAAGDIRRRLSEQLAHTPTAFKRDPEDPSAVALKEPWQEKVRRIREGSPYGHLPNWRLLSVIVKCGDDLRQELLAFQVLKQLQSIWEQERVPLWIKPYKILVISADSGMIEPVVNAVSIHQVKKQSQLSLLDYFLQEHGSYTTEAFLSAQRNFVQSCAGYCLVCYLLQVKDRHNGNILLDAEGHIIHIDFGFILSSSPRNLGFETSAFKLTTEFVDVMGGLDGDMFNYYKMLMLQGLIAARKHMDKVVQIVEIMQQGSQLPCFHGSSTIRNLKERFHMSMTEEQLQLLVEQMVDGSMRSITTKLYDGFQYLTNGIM

[19] = biological target: Phosphatidylinositol 4-kinase beta (Homo sapiens) (UniProt Q9UBF8); settings: at 1 µM
[20] = biological target: Sphingosine kinase 1 (Homo sapiens) (UniProt Q9NYA1); settings: at 0.1 µM;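 note: mean percent inhibition of SPHK1 activity, measured within the GSK PKIS screening panel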
Sequence of Sphingosine kinase 1 (Homo sapiens) (Q9NYA1 whole entry): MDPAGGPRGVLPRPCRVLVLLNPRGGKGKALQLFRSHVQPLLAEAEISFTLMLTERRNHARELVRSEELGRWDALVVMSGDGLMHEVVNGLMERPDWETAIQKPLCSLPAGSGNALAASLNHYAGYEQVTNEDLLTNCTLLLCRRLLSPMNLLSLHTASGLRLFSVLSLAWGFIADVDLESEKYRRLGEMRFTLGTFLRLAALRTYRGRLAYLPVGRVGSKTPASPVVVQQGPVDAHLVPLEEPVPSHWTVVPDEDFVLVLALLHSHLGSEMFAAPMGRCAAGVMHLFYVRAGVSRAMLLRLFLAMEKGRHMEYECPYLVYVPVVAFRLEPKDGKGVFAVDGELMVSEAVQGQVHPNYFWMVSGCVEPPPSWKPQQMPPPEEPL

Sequence of Mitogen-activated protein kinase 3 (Homo sapiens) (P27361 whole entry): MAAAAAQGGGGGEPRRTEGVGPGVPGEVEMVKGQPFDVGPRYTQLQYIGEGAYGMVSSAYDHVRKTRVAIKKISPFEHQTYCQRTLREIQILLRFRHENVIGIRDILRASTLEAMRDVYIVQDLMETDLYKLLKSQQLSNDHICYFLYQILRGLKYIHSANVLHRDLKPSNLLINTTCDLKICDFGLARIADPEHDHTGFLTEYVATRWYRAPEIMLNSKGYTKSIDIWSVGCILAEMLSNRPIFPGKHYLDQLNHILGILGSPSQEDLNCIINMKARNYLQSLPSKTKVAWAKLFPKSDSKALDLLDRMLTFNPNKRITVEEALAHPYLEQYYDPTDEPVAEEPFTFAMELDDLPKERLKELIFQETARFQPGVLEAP
Sequence of SRSF protein kinase 3 (Homo sapiens) (Q9UPE1 whole entry): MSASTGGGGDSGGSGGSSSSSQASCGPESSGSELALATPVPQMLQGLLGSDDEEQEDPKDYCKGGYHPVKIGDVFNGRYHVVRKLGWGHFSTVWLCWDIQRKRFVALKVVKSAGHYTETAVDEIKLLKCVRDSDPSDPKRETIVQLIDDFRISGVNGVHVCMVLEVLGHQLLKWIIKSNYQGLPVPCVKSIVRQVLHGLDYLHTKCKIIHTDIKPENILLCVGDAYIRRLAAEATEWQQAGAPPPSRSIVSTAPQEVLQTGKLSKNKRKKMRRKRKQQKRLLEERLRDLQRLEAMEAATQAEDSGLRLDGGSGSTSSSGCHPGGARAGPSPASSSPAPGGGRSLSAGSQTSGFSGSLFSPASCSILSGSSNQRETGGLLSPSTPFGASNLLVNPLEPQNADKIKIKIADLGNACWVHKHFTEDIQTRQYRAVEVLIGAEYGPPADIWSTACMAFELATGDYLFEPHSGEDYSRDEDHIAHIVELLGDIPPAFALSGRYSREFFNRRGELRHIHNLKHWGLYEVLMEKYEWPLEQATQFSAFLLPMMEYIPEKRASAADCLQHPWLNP

SMILES	inhibition [1] [%]	inhibition [2] [%]	inhibition [3] [%]	inhibition [4] [%]	inhibition [5] [%]	inhibition [6] [%]	inhibition [7] [%]	inhibition [8] [%]	inhibition [9] [%]	inhibition [10] [%]	inhibition [11] [%]	inhibition [12] [%]	inhibition [13] [%]	inhibition [14] [%]	inhibition [15] [%]	inhibition [16] [%]	inhibition [17] [%]	inhibition [18] [%]	inhibition [19] [%]	inhibition [20] [%]
c1ccc(-c2nc3n(c2-c2ccc4c(c2)OCO4)CCC3)nc1	2.21	-1.69	-1.14	4.21	13.4	0.27	2.77	1.49	2.52	1.78	1.88	-0.51	-1.84	5.05	7.23	6.67	8.16	-3.19	-2.19	-1.79
COc1ccc(-c2nn3ncccc3c2-c2ccnc(Nc3ccc4c(c3)OCCO4)n2)cc1	1.27	-1.29	-0.23	68.9	87	48.6	75.4	0.57	-1.08	0.47	1.16	-0.82	-2.72	2.37	3.63	2.13	5.91	-2.82	-1.12	-0.35
NS(=O)(=O)c1ccc(Nc2ncc(-c3ccccc3)o2)cc1	3.8	-0.01	1.63	3.61	9.04	6.06	7.67	3.81	5.86	0.56	1.81	-0.91	0.75	3.75	2.69	0.62	3.33	-3.61	4.39	0.6
Nc1nc(-c2ccc(F)cc2)c(-c2ccc3ncccc3n2)s1	3.86	-0.15	2.22	23.6	76.4	7.76	33.1	5.53	5.76	1.26	2.9	-1.42	1.42	7.33	20.4	7.18	32.8	8.12	7.23	0.08
Cc1ccc(O)cc1Nc1ccnc2cc(-c3ccccn3)ccc12	4.04	1.4	0.54	13.9	58.8	4.81	9.25	5.51	2.99	1.52	3	-1.63	-2.47	2.72	7.92	2.39	15.8	-2.37	-0.81	0
COc1ccc2c(-c3ccnc(Nc4cccc(OC(F)(F)F)c4)n3)cnn2n1	3.9	-1.04	2.71	2.92	8.4	0.17	5.04	-1.73	7.58	1.78	2.47	-0.39	3.84	2.57	6.99	0.71	5.67	0.16	2.84	0
